A selection: hits, their analogues and other compounds. The true share with any hit is near 3.1%.
VDR inhibitor: blocks the human vitamin D receptor. VDR-SRC2-3 peptide fluorescence polarization, 2 h. 400,000 tested, 0.93% active. AID 504847. Potency, µM, for the others: max response, negative = inhibition, actives largely listed as inhibitors. P11473; also: potency is read from the fitted curve at half-maximal effect
Target sequence (P11473 whole entry, looked up): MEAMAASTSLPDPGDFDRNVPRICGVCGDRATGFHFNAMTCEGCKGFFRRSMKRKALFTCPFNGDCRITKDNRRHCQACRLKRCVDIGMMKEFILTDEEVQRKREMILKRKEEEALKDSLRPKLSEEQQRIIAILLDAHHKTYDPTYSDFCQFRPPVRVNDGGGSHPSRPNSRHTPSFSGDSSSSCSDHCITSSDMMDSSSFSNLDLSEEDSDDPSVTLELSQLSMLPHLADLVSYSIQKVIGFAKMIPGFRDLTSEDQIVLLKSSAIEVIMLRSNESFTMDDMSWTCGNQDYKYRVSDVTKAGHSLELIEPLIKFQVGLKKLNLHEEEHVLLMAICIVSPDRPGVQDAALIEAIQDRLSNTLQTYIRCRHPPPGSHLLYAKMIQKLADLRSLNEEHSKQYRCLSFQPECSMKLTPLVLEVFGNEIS
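Reagent solutions, kept cold and dark, are dispensed first; compounds are then pinned in at 23 nl, plates briefly spun, and incubated 2 h at ambient temperature. Inhibition of VDR–SRC2-3 peptide binding is read by fluorescence polarization.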
GLS inhibitor: glutaminase GLS (human) inhibition; O94925; GLS enzymatic activity, qHTS titration; Potency, µM (series often up to 45.5 µM), without a hit: at the highest dose activity change, negative = inhibition, actives largely listed as inhibitors; 410,000 tested, 0.21% active; AID 624170; also: potency is read from the fitted curve at half-maximal effect
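Coupled fluorescence readout: glutamate oxidase/HRP/Amplex Red detect glutamate formed by hKGA from L-glutamine (1 mM solution added). Buffer 45 mM KH2PO4 pH 8.2, 0.02% Tween-20; reads at t0 and 30 min RT.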
GCN5L2 inh: inhibitors of human GCN5L2 histone acetyltransferase; Potency, µM (titrated, usually from 58.9 µM), without a hit: at the highest dose activity change, negative = inhibition, most hits filed as inhibitors; GCN5L2 HAT assay, ThioGlo1 CoA-SH fluorescence; 390,000 tested, 0.21% active; Q92830; also: potency is read from the fitted curve at half-maximal effect
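Enzyme at 20nM final was mixed with library compounds for 15 min at room temperature. Peptide H3(1-25) at 75uM, acetyl-CoA at 70uM and ThioGlo1 at 50uM were then added. Plates were read immediately and after 20 min (Ex340nm/Em540nm).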
PLK1 PBD block: PLK1 (human) polo-box domain binding inhibition. P53350. Plk1 PBD binding of FITC phosphopeptide, fluorescence polarization. Potency, µM, for inactives: max response, negative = inhibition, actives largely listed as inhibitors. 360,000 tested, 2.8% active. AID 720504; also: potency is read from the fitted curve at half-maximal effect; series mostly up to about 57 µM; nearly all actives have a fitted effect of over 65% in size
PI4K2A inh: PI4K2A (human) kinase inhibition; 420,000 tested, 0.13% active; Q9BTU6; purified PI4K2A, ADP-Glo luminescence, 1 h; active compounds read low; AID 1346378; activity change, negative = inhibition, % at 76.9 µM; in the data active = activity change below about -50%; inconclusive = mostly about -30% to -49%;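 also: -100% = wells without enzyme as full effect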
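ADP-Glo luminescence measured ADP generated by PI4K2A enzyme (4 ug/mL before mixing) with 1.2 mM PI substrate (pre-mix) and 300 microM ATP (pre-mix). Tris pH7.5 buffer with MgCl2, Triton X-100; 1 h reaction at ambient temperature.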
Starred values were filed as active, the others as inactive; u = inconclusive; x = no result shown; ! = not confirmed by another sample. Unless noted, calls follow the shape of the dose curve; as a rule, active = well fitted curve in the direction sought with a large enough effect; inconclusive = small, poorly fitted or top-dose-only effect, or another doubt; inactive = no such curve, though single readings can be large; an effect the other way counts as inactive or inconclusive. Unless noted, % is scaled to controls: 0 for no effect and ±100 for the full control effect.

SMILES	VDR inhibitor	GLS inhibitor	GCN5L2 inh	PLK1 PBD block	PI4K2A inh
CC[C@H](C)[C@H](NC(=O)[C@H](Cc1ccc(O)cc1)NC(=O)[C@H](CCCNC(=N)N)NC(=O)[C@H](CCCNC(=N)N)NC(=O)[C@H](CC(C)C)NC(=O)[C@H](CCC(N)=O)NC(=O)[C@@H](NC(=O)[C@H](CCC(=O)O)NC(=O)[C@H](Cc1ccc(O)cc1)NC(=O)[C@H](CCC(N)=O)NC(=O)[C@H](C)NC(=O)[C@H](CCCNC(=N)N)NC(=O)[C@H](CCC(N)=O)NC(=O)[C@H](CCC(=O)O)NC(=O)[C@H](Cc1cnc[nH]1)NC(=O)[C@@H](NC(=O)[C@H](C)NC(=O)[C@H](Cc1ccc(O)cc1)NC(=O)[C@H](CC(=O)O)NC(=O)CNC(=O)[C@@H]1CCCN1C(=O)[C@H](Cc1ccc(O)cc1)NC(=O)[C@H](CCSC)NC(=O)[C@@H]1CCCN1C(=O)[C@H](CCC(=O)O)NC(=O)[C@H](CC(C)C)NC(=O)[C@@H]1CCCN1C(=O)[C@H](C)N)[C@@H](C)O)[C@@H](C)O)C(=O)N[C@@H](CC(N)=O)C(=O)N[C@H](C(=O)N[C@@H](CC(C)C)C(=O)N[C@H](C(=O)N[C@@H](CCCNC(=N)N)C(=O)N1CCC[C@H]1C(=O)N[C@@H](CCCNC(=N)N)C(=O)N[C@@H](Cc1ccc(O)cc1)C(N)=O)[C@@H](C)O)[C@@H](C)O	7%	x	45%	x	x
Cc1ccc(C(=O)CSc2nnc(-c3ccco3)n2Cc2ccccc2)cc1	u	u	-4%	2.7µM*	-3
Cc1ccc(S(=O)(=O)Nc2cccc(Oc3cnccn3)c2)cc1	-24%	-4%	-7%	27µM*	1
O=C(Nc1nc2ncccn2c1-c1ccc(F)c(F)c1)C1CC1	x	x	x	x	3
O=c1oc2ccccc2cc1-c1nc(-c2cccs2)cs1	3%	-3%	-7%	11µM*	-11
COC(=O)c1cc(C#N)c(SCc2ccccc2)nc1C	-18%	4%	2%	2%	0
O=[N+]([O-])c1ccc(NN=C(Oc2ccccc2)c2ccc([N+](=O)[O-])cc2)cc1	x	2%	x	3%	1
O=C(Cn1nnc(-c2ccc(N3CCOCC3)cc2)n1)c1ccc(F)cc1	x	x	x	x	-5
CCOC(=O)C(C#N)=C1CCC=C(C)C1	x	-5%	x	7%	-2
CCCCNC(=O)C1CCCN1C(=O)Nc1ccc(Cl)cc1 (stereo unspecified)	x	x	x	x	2
CC(=O)OC(C)OC(=O)C(C)c1ccc(-c2ccccc2)c(F)c1 (stereo unspecified)	x	x	x	x	-3
NC(=O)C1CCN(C(=S)c2ccc(-c3ccc(Br)cc3)o2)CC1	2%	-12%	-9%	12µM*	-3
O=C(OCc1cn(Cc2cccc(C(F)(F)F)c2)nn1)N1CCOCC1	x	x	x	x	-1
O=[N+]([O-])c1ccc(-[n+]2ccc3ccccc3c2)c([N+](=O)[O-])c1	79µM*	22%	-9%	24µM*	2
O=[N+]([O-])c1ccccc1/C=N/n1c(C(F)(F)F)n[nH]c1=S	10%	-19%	-26%	27µM*	0
Cc1ccc(NC(=O)CSc2nncn2C)c(C)c1	-12%	-5%	-6%	x	-8
C[C@](O)(C(=O)Nc1ccc(S(=O)(=O)c2ccccc2)cc1)C(F)(F)F	4%	x	-12%	x	x
CCOC(=O)N1CCN(/[N+]([O-])=N/Oc2ccc([N+](=O)[O-])cc2[N+](=O)[O-])CC1	45µM*	x	-14%	x	14
CC(C)CC(=O)N1CCC(N2CCN(c3ccccc3)CC2)CC1	u	39%	3%	30µM*	2
S=c1[nH]cnc2scc(-c3ccc(Cl)cc3)c12	u	u	u	8.4µM*	-4
C/C=C\C=C/C(=O)Nc1cccc(C2=NOC3(C2)C[C@@H](C(N)=O)N(C(=O)/C=C/CC)C3)c1 (stereo partly specified)	-21%	-23%	-10%	u	-17
O=C(c1cccs1)N1CCN(c2nnc(-c3ccccc3)c3ccccc23)CC1	8%	-5%	u	-9%	3
COC(=O)[C@@H](c1ccccc1Cl)N1CCc2sccc2C1	u	x	-7%	x	x
CCOc1ccc(C(=S)NC2CCCCC2)cc1OCC	40µM*	-17%	-16%	6µM*	-8
Cc1ccc(Oc2c(C(F)(F)F)oc3c(CN4CCCCC4C)c(O)ccc3c2=O)cc1 (stereo unspecified)	36%	-9%	-15%	x	-3
SMILES	VDR inhibitor	GLS inhibitor	GCN5L2 inh	PLK1 PBD block	PI4K2A inh
O=C(NCCO)c1cc2cc(Cl)cc(Cl)c2oc1=O	u	u	u	13µM*	-14
Cc1ccc(S(=O)(=O)Cc2cc(F)c([N+](=O)[O-])cc2[N+](=O)[O-])cc1	-8%	5%	-10%	2.4µM*	15
O=C(CCS(=O)(=O)c1ccccc1)N1CCN(c2cccc(C(F)(F)F)c2)CC1	5%	6%	-5%	-26%	6
S=c1nc[nH]c2c1sc1nc(-c3ccccc3)c3c(c12)CCCC3	2%	4%	51%	30µM*	-1
CCCCNC(=O)c1sc(=S)n(-c2ccccc2OC)c1N	-3%	u	-9%	27µM*	3
Cc1ccc(-c2cc(C(=O)NCc3ccccn3)c3ccccc3n2)cc1C	u	3%	-10%	24µM*	-4
COc1ccc(-c2ccc(C(=O)C3CC3)cc2)cc1	2%	7%	-12%	-12%	-3
CC1Cc2ccccc2N1C(=O)CCS(=O)(=O)c1ccc2c(c1)NC(=O)CS2 (stereo unspecified)	u	-3%	-4%	19µM*	6
O=C(CSc1nc2ccccc2s1)Nc1ccc(Cl)c(C(=O)O)c1	2%	-1%	u	8.4µM*	-1
O=C(CSc1nnc(-c2ccc(O)cc2)o1)N1CCOCC1	11%	8.9µM*	-5%	-5%	-1
Cc1[nH]c(=S)sc1Cc1ccc(Cl)c(Cl)c1	x	x	-15%	x	x
ON=Cc1ccnc2ccccc12	x	11%	x	0%	11
C=C(CCC(=O)c1ccccc1)C(=O)c1ccccc1	45µM*	-9%	2%	-12%	45
O=C(NC1CCCCCC1)C(=S)NCCc1ccccc1	u	-13%	-19%	11µM*	1
Cc1ccc(CNC(=O)OC(C)(C)C)c(/C=C/S(=O)(=O)NCCc2ccccc2)c1	x	x	x	x	-1
O=C(c1ccc(Nc2nccc(-c3cc4ccccc4s3)n2)cc1)N1CCC(N2CCCC2)CC1	45%	x	0%	x	x
Cc1ccc2[nH]cc(C(=O)CN3CCN(C)CC3)c2c1	-2%	5%	-21%	-8%	-1
COc1ccc(-c2n[nH]c(=S)n2N)c(OC)c1	0%	-16%	-5%	8.4µM*	2
COc1ccc(OC)c(N)c1	u	17%	-4%	-21%	-28
O=C1c2ccccc2C(=O)c2c(O)c(O)cc(O)c21	50µM*!	u	7.9µM*!	27µM*	-14
O=C(Nc1cccc(Oc2ccc(C(=O)O)c(C(=O)O)c2)c1)c1ccc(-c2ccccc2)cc1	2%	u	-1%	19µM*	1
O=C1NCCN1c1ncc([N+](=O)[O-])s1	-10%	10%	1%	13%	6
OC1(c2ccc(Cl)cc2)CCNCC1	x	x	x	x	0
CSc1ncc(Cl)c(C(=O)C(C#N)c2nc3c(C)cc(C)cc3c(=O)[nH]2)n1 (stereo unspecified)	u	u	-21%	21µM*	-4
O=Cc1cccc(Oc2ncccn2)c1	-7%	-3%	-9%	-8%	4
COc1ccc(CCC(=O)Nc2c(-c3ccc(N(C)C)cc3)[nH][nH]c2=O)cc1	x	19%	x	21µM*	-64*
CCCCCCCCCCCCCC[C@@H](O)[C@@H](O)[C@H](CO)NC(C)=O	-9%	x	-20%	x	x
CCN(CC)c1ccc(NC(=O)C2CCN(c3nnc(-n4cccc4)s3)CC2)c(C)c1	6%	17%	0%	x	5
Cc1ccc(SC[C@H](Cc2ccccc2)N2CCN(CC(C)C)CCC2=O)cc1	-24%	-3%	4%	-9%	0

Screens (PubChem BioAssay)
